Compound activity (PubChem)
Rows were chosen to be rich in hits. Some 10% of all compounds tested hit in one or more screens of this group.
BAZ2B block = inhibitors of human BAZ2B bromodomain; AlphaScreen BAZ2B-H3K14Ac peptide displacement; Potency, µM (doses to about 114 µM), hits mostly inhibitors; actives 4.4% (n = 360,000); also: nearly all actives have a fitted effect of over 60% in size
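Compounds, titrated to a top concentration of 110 uM, were incubated 30 min at room temperature with preformed BAZ2B/acetyl-K14 H3 peptide complex (50 nM each). Proximity signal was measured by AlphaScreen after 20 min with beads.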
HP1b binding inh = inhibitors of HP1-beta chromodomain binding to methylated histone tails; actives 0.56% (n = 390,000); P83916; AlphaScreen HP1-beta / biotin-H3K9me3 peptide binding; Potency, µM (series often up to 114 µM), most hits filed as inhibitors; also: nearly all actives have a fitted effect of over 70% in size
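AlphaScreen: HP1-beta (50 nM) preformed 30 min with biotin-H3(1-18)K9me3 peptide (50 nM) in PBS pH 7.4, 0.01% Tween-20. Compound added for 30 min at RT, then streptavidin donor/nickel chelate acceptor beads (10 ug/mL) for 30 min.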
CtBP-E1A blk = blocks the CtBP interaction with E1A; AlphaScreen GST-E1A/His-CtBP binding, 1536-well; stronger effect = lower value; activity change, % (concentration not given with the values); actives 0.49% (n = 340,000); AID 651724; in the data active = activity change below about -65%; inconclusive = mostly about -30% to -63%
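AlphaScreen with 125 nM GST-E1A and 125 nM His-CtBP (5X stocks) in Tris pH 8.0, 300 mM NaCl, BSA, Tween 20, TCEP. Compounds preincubated 2 h at 37 deg C, then glutathione donor/nickel acceptor beads added for 1 h at 37 deg C in dark.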
JMJD2A Tudor inh = JMJD2A Tudor domain (human) inhibition. AlphaScreen JMJD2A-Tudor / H3K4me3 peptide binding. Potency, µM (highest dose often 114 µM), hits mostly inhibitors. actives 4.4% (n = 390,000); also: nearly all actives have a fitted effect of over 50% in size
Target sequence (O75164 whole entry, looked up, the tested form may be a part): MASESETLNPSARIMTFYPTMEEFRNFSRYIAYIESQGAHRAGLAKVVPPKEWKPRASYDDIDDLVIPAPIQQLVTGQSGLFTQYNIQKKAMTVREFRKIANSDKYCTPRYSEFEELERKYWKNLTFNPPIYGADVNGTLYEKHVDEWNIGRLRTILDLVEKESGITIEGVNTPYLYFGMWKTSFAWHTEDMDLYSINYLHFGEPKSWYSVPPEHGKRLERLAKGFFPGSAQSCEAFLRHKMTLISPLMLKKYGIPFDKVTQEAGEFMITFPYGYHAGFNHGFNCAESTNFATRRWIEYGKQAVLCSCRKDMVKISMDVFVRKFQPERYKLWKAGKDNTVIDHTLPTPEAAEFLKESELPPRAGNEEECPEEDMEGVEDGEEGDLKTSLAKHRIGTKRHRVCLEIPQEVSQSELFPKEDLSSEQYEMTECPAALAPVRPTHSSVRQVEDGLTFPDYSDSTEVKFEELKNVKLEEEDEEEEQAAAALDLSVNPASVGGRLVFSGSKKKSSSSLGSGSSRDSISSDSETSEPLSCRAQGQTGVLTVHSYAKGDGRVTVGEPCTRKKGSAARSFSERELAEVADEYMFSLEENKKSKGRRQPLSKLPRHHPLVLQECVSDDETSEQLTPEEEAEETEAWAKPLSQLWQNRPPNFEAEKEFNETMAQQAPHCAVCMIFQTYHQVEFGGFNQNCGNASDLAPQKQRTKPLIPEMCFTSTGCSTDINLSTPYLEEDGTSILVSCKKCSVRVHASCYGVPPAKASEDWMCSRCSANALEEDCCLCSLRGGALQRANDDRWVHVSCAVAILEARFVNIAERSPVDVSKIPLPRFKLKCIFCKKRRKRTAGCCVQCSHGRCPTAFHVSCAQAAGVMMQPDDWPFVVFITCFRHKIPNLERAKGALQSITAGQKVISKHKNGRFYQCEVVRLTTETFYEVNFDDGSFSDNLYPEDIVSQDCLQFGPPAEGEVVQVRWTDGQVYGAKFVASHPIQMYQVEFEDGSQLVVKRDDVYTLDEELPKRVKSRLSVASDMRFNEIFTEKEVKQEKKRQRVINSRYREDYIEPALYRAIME
Six1-Eya2 blk = Six1/Eya2 interaction inhibition; Q15475+O00167; AlphaScreen GST-Six1/His-Eya2 binding, biochemical; stronger effect = lower value; AID 651725; actives 0.56% (n = 360,000); activity change, % (no concentration beside the values); in the data active = activity change below about -65%; inconclusive = mostly about -30% to -63%
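Homogeneous AlphaScreen proximity assay pairing GST-Six1 with His-tagged Eya2 (added as 5X mix: 250 nM and 500 nM) in 50 mM Tris pH 8.0, 300 mM NaCl, 1 mM TCEP. Glutathione donor and nickel acceptor beads; 1 h, 37 °C, dark.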
G9a inh = blocks human histone lysine methyltransferase G9a. Q96KQ7. G9a H3K9 monomethylation, AlphaScreen, 2 h. Potency, µM (series often up to 102 µM), most hits filed as inhibitors. actives 8.8% (n = 350,000); also: nearly all actives have a fitted effect of over 75% in size
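G9a (20 nM) was preincubated 15 min with compound, then reacted 2 h at room temperature with 500 nM biotin-H3K9 peptide and 20 µM SAM. Monomethyl-H3K9 detected by AlphaScreen using anti-H3K9me1 antibody.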
Large screens that a line does not name were inactive. Unless noted, calls follow the shape of the dose curve; as a rule, active = well fitted inhibition curve with a large enough effect; inconclusive = small, poorly fitted or top-dose-only effect; inactive = no such curve, though single readings can be large or run the other way.

COc1ccc(C(C)=O)cc1COC(=O)CSCC(=O)Nc1ccc(C)cc1	BAZ2B block 79µM
NC(=O)CC(NC(=O)c1ccccc1)c1ccc(NCCN2CCOCC2)c([N+](=O)[O-])c1 (configuration not stated)	G9a inh 71µM
CC1(C)CC(=O)C(C(C2=C(O)CC(C)(C)CC2=O)c2cccs2)C(=O)C1 (configuration not stated)	G9a inh 45µM
COc1ccc(CCNC(=O)c2ccc3nc(-c4ccco4)c(-c4ccco4)nc3c2)cc1OC	BAZ2B block 50.1µM, HP1b binding inh inconclusive, CtBP-E1A blk inconclusive, JMJD2A Tudor inh inconclusive, Six1-Eya2 blk inconclusive, G9a inh inconclusive
Cc1onc(-c2ccccc2)c1C(=O)Nc1nnc(C(C)(C)C)s1	G9a inh inconclusive
O=C(Nc1nc(N2C(=O)c3ccccc3C2=O)n(-c2ccccc2)n1)c1ccccc1	BAZ2B block inconclusive, JMJD2A Tudor inh inconclusive, Six1-Eya2 blk inconclusive
COc1cc([C@@H]2c3cc4c(cc3[C@@H](O[C@@H]3O[C@@H]5CO[C@@H](C)O[C@H]5[C@H](O)[C@H]3O)[C@H]3COC(=O)[C@H]23)OCO4)cc(OC)c1O	none (no result: BAZ2B block, G9a inh)
CC12CCC(=O)C=C1C(F)CC1C2C(O)CC2(C)C1CCC2(O)C(=O)CO (configuration not stated)	none (no result: BAZ2B block, G9a inh)
Cc1nn(CC(=O)N2CCN(C34CC5CC(CC(C5)C3)C4)CC2)c(C)c1[N+](=O)[O-]	G9a inh 25µM
Cc1cccc(-n2c(O)c(C=Nc3ccccc3)c3ccccc3c2=O)n1	HP1b binding inh inconclusive, JMJD2A Tudor inh 11µM, G9a inh inconclusive
Cn1c(C(=O)O)c(S(=O)(=O)c2ccc(Cl)cc2)c2ccccc21	none
CC12CCC(=O)N1C(C(=O)OCc1c(Cl)cccc1Cl)CS2 (configuration not stated)	none
O=[N+]([O-])c1ccc(N2CCCCC2)s1	HP1b binding inh inconclusive, G9a inh 22.4µM
CCOP(=O)(OCC)C(C#N)=C1SCN(c2ccc(Cl)cc2)CS1	CtBP-E1A blk inconclusive, JMJD2A Tudor inh 79.4µM, Six1-Eya2 blk inconclusive, G9a inh inconclusive
COCCN(C(=O)CSc1nc2ccccc2o1)c1c(N)n(Cc2ccccc2)c(=O)[nH]c1=O	G9a inh inconclusive (no result: CtBP-E1A blk)
Cc1ccc2sc(NNC(=O)C3COc4ccccc4O3)nc2c1C (configuration not stated)	BAZ2B block inconclusive, JMJD2A Tudor inh inconclusive, G9a inh 31.6µM
CC(=O)N(c1ccc2oc(=O)sc2c1)S(=O)(=O)c1ccccc1	BAZ2B block inconclusive, G9a inh 25µM
CCNc1ccccc(-c2ccc3ccccc3n2)c1=O	none
Cc1ccc(CCCOC(=O)CN2CCCCC2)cc1	none
Nc1ccc(NC(=O)c2ccc(C(=O)Nc3ccc(N)cc3)cc2)cc1	BAZ2B block 71µM, JMJD2A Tudor inh 56µM
CC(C)N(C1=CC(=O)OC12CCCCC2)C(C)C	none
CCCc1ccc(S(=O)(=O)N2CCN(Cc3ccco3)CC2)cc1	none (no result: G9a inh)
Cc1ccc2nc(NC(=O)c3ccccn3)sc2c1	CtBP-E1A blk inconclusive, Six1-Eya2 blk -72.6
Cc1[nH]c2ccccc2c1C(Nc1nccs1)c1ccncc1 (configuration not stated)	BAZ2B block inconclusive
COc1ccc(CC(=O)N/N=C/c2cccn2-c2ccc([N+](=O)[O-])cc2)cc1OC	BAZ2B block 40µM, HP1b binding inh inconclusive, JMJD2A Tudor inh 45µM, G9a inh inconclusive
Cc1cc(C)n(C(=O)Cn2nc(C)c(Cl)c2C)n1	none
Cc1ccc(CNC(=O)CS(=O)Cc2nc(-c3cccs3)oc2C)cc1 (configuration not stated)	G9a inh 50µM
CSc1ccc(CCNC(=O)CN2C(=O)COc3ccc(S(=O)(=O)N4CCCCCC4)cc32)cc1	none (no result: CtBP-E1A blk, Six1-Eya2 blk)
Nc1c(C(=O)O)sc2nc3c(cc12)CCCC3	G9a inh 22µM (no result: CtBP-E1A blk)
Cc1cccc(C(=O)Nc2onc(C)c2C#N)c1	BAZ2B block inconclusive, JMJD2A Tudor inh 89.1µM (no result: G9a inh)
Cc1ccccc1OCCCn1c(CCNC(=O)C2CCCCC2)nc2ccccc21	none (no result: CtBP-E1A blk, Six1-Eya2 blk)
O=C(CSc1ccccc1)NCc1ccc2c(c1)CCN2C(=O)c1ccccc1	none (no result: CtBP-E1A blk, Six1-Eya2 blk)
